Test results from PubChem BioAssay (NCI).
The panel holds about 79,000 compounds, 15% with a hit somewhere; the sample as a whole holds those more often. A number with no mark means an inactive call. Calls of active or inactive are those of the source. Rule as the data show it: active = growth inhibition above about 70%; inactive = the rest.

Assays:
[1] = NCI Yeast Anticancer Drug Screen. Data for the rad52 strain (AID 147);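 also: 0% = growth of vehicle-treated control cultures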; conditions: S. cerevisiae rad52 mutant growth inhibition, stronger effect = higher value
Summary of the method: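 The repair-mutant yeast strain was incubated with compounds, then growth was read and inhibition derived relative to vehicle.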

[2] = NCI Yeast Anticancer Drug Screen. Data for the wt1 strain (AID 149);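 also: 0% = growth of vehicle-treated wt1 cultures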; conditions: S. cerevisiae wt1 strain (SPY 50644) growth inhibition, stronger effect = higher value
Summary of the method: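 wt1 yeast, compound-treated; % growth inhibition vs vehicle control.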

[3] = NCI Yeast Anticancer Drug Screen. Data for the rad50EPP+ strain (AID 151);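 also: 0% = growth of vehicle-treated control cultures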; conditions: S. cerevisiae rad50 mutant strain, stronger effect = higher value
Summary of the method: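 Vehicle-normalised growth inhibition; rad50EPP+ yeast strain, altered in DNA damage repair, compound-treated.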

[4] = NCI Yeast Anticancer Drug Screen. Data for the mgt1 strain (AID 153); conditions: S. cerevisiae mgt1 mutant growth inhibition, stronger effect = higher value
Summary of the method: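 Vehicle-normalized growth inhibition is determined in mgt1 yeast, a strain selected for a defined alteration in DNA repair or cell cycle control.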

[5] = NCI Yeast Anticancer Drug Screen. Data for the rad50 strain (AID 155);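 also: 0% = growth of vehicle-only cultures of the same strain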; conditions: S. cerevisiae rad50 strain growth inhibition, stronger effect = higher value
Summary of the method: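 Genetically altered yeast (DNA repair pathway); compound treatment; growth inhibition vs vehicle ctrl.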

[6] = NCI Yeast Anticancer Drug Screen. Data for the mec2-1 strain (AID 157); conditions: S. cerevisiae mec2-1 strain, stronger effect = higher value
Summary of the method: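 Mutant yeast (mec2-1) grown with compound; growth inhibition relative to vehicle control reported.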

[7] = NCI Yeast Anticancer Drug Screen. Data for the rad14 strain (AID 159);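 also: 0% = growth of vehicle-treated control cultures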; conditions: S. cerevisiae rad14 strain growth inhibition, stronger effect = higher value
Summary of the method: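 Test compounds were applied to a repair-deficient yeast strain. Its growth was then compared with that of cultures given vehicle alone, and inhibition was expressed relative to those controls.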

[8] = NCI Yeast Anticancer Drug Screen. Data for the sgs1 mgt1 strain (AID 161);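 also: 0% = growth of cultures given vehicle only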; conditions: S. cerevisiae sgs1 mgt1 strain, stronger effect = higher value
Summary of the method: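 Percent growth inhibition was derived by comparing compound-exposed mutant yeast with vehicle-exposed cultures. The strain carries alterations in DNA damage repair.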

[9] = NCI Yeast Anticancer Drug Screen. Data for the CLN2oe strain (AID 163);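 also: 0% = growth of vehicle-only control cultures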; conditions: S. cerevisiae CLN2oe strain, stronger effect = higher value
Summary of the method: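 Compounds are applied to yeast harbouring a defined cell-cycle control change; reduced growth compared with vehicle-treated controls gives the value.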

[10] = NCI Yeast Anticancer Drug Screen. Data for the cln2 rad14 strain (AID 165);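 also: 0% = growth equal to vehicle treated cultures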; conditions: S. cerevisiae cln2 rad14 strain, stronger effect = higher value
Summary of the method: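 Readout is yeast growth inhibition versus vehicle-treated controls, using a strain with cln2 and rad14 alterations exposed to compound.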

[11] = NCI Yeast Anticancer Drug Screen. Data for the bub3 strain (AID 167); conditions: S. cerevisiae bub3 mutant strain, stronger effect = higher value
Summary of the method: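 Yeast carrying a defined mutation is treated with each compound, and growth is compared with that of vehicle-exposed cells to give inhibition.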

[12] = NCI Yeast Anticancer Drug Screen. Data for the wt2 strain (AID 169);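 also: 0% = growth of vehicle-treated yeast cultures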; conditions: S. cerevisiae wt2 strain growth inhibition, stronger effect = higher value
Summary of the method: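 Against vehicle-treated controls, the growth of yeast exposed to each compound was compared, and the inhibition was recorded.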

[13] = NCI Yeast Anticancer Drug Screen. Data for the mlh1 strain (AID 171);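 also: 0% = growth of vehicle-treated control cultures of the same strain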; conditions: S. cerevisiae mlh1 strain growth inhibition, stronger effect = higher value
Summary of the method: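 Measured: yeast growth. Reference: vehicle-treated controls. Organism: strain with a defined alteration affecting DNA damage repair or cell cycle control, treated with compound.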

[14] = NCI Yeast Anticancer Drug Screen. Data for the sgs1 strain (AID 173);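 also: 0% = growth of vehicle-only control cultures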; conditions: S. cerevisiae sgs1 mutant, stronger effect = higher value
Summary of the method: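 Each compound was added to cultures of the altered yeast strain. Growth was recorded, and inhibition was derived by comparison with vehicle controls.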

[15] = NCI Yeast Anticancer Drug Screen. Data for the mlh1 rad18 strain (AID 175); conditions: S. cerevisiae mlh1 rad18 strain growth inhibition, stronger effect = higher value
Summary of the method: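 Genetically defined yeast (DNA repair-deficient) exposed to compounds; growth inhibition determined relative to vehicle.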

[16] = NCI Yeast Anticancer Drug Screen. Data for the rad18 strain (AID 177); conditions: S. cerevisiae rad18 mutant growth inhibition, stronger effect = higher value
Summary of the method: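 Vehicle-treated cultures served as the baseline for scoring compound-induced growth inhibition in DNA-repair-mutant yeast.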

[17] = at 5.0 µM (retest, dose inferred, filed as 0.5)
[18] = at 50.0 µM (retest, dose inferred, filed as 5.0)

CN(C)c1ccc(C2CC(C)(O)Oc3cc4c(cc32)OCO4)cc1 (stereo unspecified)
growth inhibition ([1]; at 1.2 µM): -1% | growth inhibition ([1]; at 3.7 µM): -1% | growth inhibition ([1]; at 11.0 µM): 10% | growth inhibition ([1]; at 33.0 µM): 28% | growth inhibition ([1]; at 100.0 µM): 70% (active) | growth inhibition ([2]; at 1.2 µM): 0% | growth inhibition ([2]; at 3.7 µM): 5% | growth inhibition ([2]; at 11.0 µM): 1% | growth inhibition ([2]; at 33.0 µM): 1% | growth inhibition ([2]; at 100.0 µM): 7% | growth inhibition ([3]; at 1.2 µM): 2% | growth inhibition ([3]; at 3.7 µM): 4% | growth inhibition ([3]; at 11.0 µM): 20% | growth inhibition ([3]; at 33.0 µM): 36% | growth inhibition ([3]; at 100.0 µM): 59% | growth inhibition ([4]; at 1.2 µM): -2% | growth inhibition ([4]; at 3.7 µM): -3% | growth inhibition ([4]; at 11.0 µM): 0% | growth inhibition ([4]; at 33.0 µM): 4% | growth inhibition ([4]; at 100.0 µM): 48% | growth inhibition ([5]; at 1.2 µM): -1% | growth inhibition ([5]; at 3.7 µM): -2% | growth inhibition [5, 17]: 10% | growth inhibition ([5]; at 11.0 µM): 5% | growth inhibition ([5]; at 33.0 µM): 12% | growth inhibition [5, 18]: 77% (active) | growth inhibition ([5]; at 50.0 µM): 24.6% | growth inhibition ([5]; at 100.0 µM): 40% | growth inhibition ([6]; at 1.2 µM): -6% | growth inhibition ([6]; at 3.7 µM): 0% | growth inhibition [6, 17]: -20% | growth inhibition ([6]; at 11.0 µM): 2% | growth inhibition ([6]; at 33.0 µM): 4% | growth inhibition [6, 18]: 12% | growth inhibition ([6]; at 50.0 µM): 14.3% | growth inhibition ([6]; at 100.0 µM): 29% | growth inhibition ([7]; at 1.2 µM): -1% | growth inhibition ([7]; at 3.7 µM): 1% | growth inhibition ([7]; at 11.0 µM): 9% | growth inhibition ([7]; at 33.0 µM): 27% | growth inhibition ([7]; at 100.0 µM): 58% | growth inhibition [8, 17]: 2% | growth inhibition [8, 18]: 83% (active) | growth inhibition ([8]; at 50.0 µM): 34.7% | growth inhibition ([9]; at 1.2 µM): -5% | growth inhibition ([9]; at 3.7 µM): -16% | growth inhibition ([9]; at 11.0 µM): 4% | growth inhibition ([9]; at 33.0 µM): -3% | growth inhibition ([9]; at 100.0 µM): 16% | growth inhibition [10, 17]: 1% | growth inhibition [10, 18]: 37% | growth inhibition ([10]; at 50.0 µM): 21.3% | growth inhibition ([11]; at 1.2 µM): -5% | growth inhibition ([11]; at 3.7 µM): -3% | growth inhibition [11, 17]: 18% | growth inhibition ([11]; at 11.0 µM): 3% | growth inhibition ([11]; at 33.0 µM): 10% | growth inhibition [11, 18]: 79% (active) | growth inhibition ([11]; at 50.0 µM): 27.9% | growth inhibition ([11]; at 100.0 µM): 16% | growth inhibition ([12]; at 1.2 µM): -1% | growth inhibition ([12]; at 3.7 µM): -2% | growth inhibition ([12]; at 11.0 µM): -1% | growth inhibition ([12]; at 33.0 µM): 7% | growth inhibition ([12]; at 100.0 µM): 46% | growth inhibition ([13]; at 1.2 µM): -3% | growth inhibition ([13]; at 3.7 µM): 0% | growth inhibition ([13]; at 11.0 µM): 2% | growth inhibition ([13]; at 33.0 µM): 11% | growth inhibition ([13]; at 100.0 µM): 41% | growth inhibition ([14]; at 1.2 µM): -1% | growth inhibition ([14]; at 3.7 µM): 7% | growth inhibition ([14]; at 11.0 µM): 23% | growth inhibition ([14]; at 33.0 µM): 55% | growth inhibition ([14]; at 100.0 µM): 87% (active) | growth inhibition [15, 17]: 23% | growth inhibition [15, 18]: 93% (active) | growth inhibition ([15]; at 50.0 µM): 43.5% | growth inhibition ([16]; at 1.2 µM): 24% | growth inhibition ([16]; at 3.7 µM): 57% | growth inhibition ([16]; at 11.0 µM): 89% (active) | growth inhibition ([16]; at 33.0 µM): 92% (active) | growth inhibition ([16]; at 100.0 µM): 95% (active)

CC(=O)Nc1ccc2c(c1)-c1ccccc1C2=O
growth inhibition ([1]; at 1.2 µM): -1% | growth inhibition ([1]; at 3.7 µM): 1% | growth inhibition ([1]; at 11.0 µM): 10% | growth inhibition ([1]; at 33.0 µM): 70% (active) | growth inhibition ([1]; at 100.0 µM): 95% (active) | growth inhibition ([2]; at 1.2 µM): -2% | growth inhibition ([2]; at 3.7 µM): -1% | growth inhibition ([2]; at 11.0 µM): -48% | growth inhibition ([2]; at 33.0 µM): 6% | growth inhibition ([2]; at 100.0 µM): 45% | growth inhibition ([3]; at 1.2 µM): -2% | growth inhibition ([3]; at 3.7 µM): -4% | growth inhibition ([3]; at 11.0 µM): 2% | growth inhibition ([3]; at 33.0 µM): 25% | growth inhibition ([3]; at 100.0 µM): 78% (active) | growth inhibition ([4]; at 1.2 µM): -5% | growth inhibition ([4]; at 3.7 µM): -4% | growth inhibition ([4]; at 11.0 µM): -5% | growth inhibition ([4]; at 33.0 µM): 1% | growth inhibition ([4]; at 100.0 µM): 76% (active) | growth inhibition ([5]; at 1.2 µM): -2% | growth inhibition ([5]; at 3.7 µM): 19% | growth inhibition [5, 17]: 2% | growth inhibition ([5]; at 11.0 µM): 20% | growth inhibition ([5]; at 33.0 µM): 68% | growth inhibition [5, 18]: 54% | growth inhibition ([5]; at 50.0 µM): 67.8% | growth inhibition ([5]; at 100.0 µM): 95% (active) | growth inhibition ([6]; at 1.2 µM): -1% | growth inhibition ([6]; at 3.7 µM): 2% | growth inhibition [6, 17]: 7% | growth inhibition ([6]; at 11.0 µM): 4% | growth inhibition ([6]; at 33.0 µM): 15% | growth inhibition [6, 18]: 15% | growth inhibition ([6]; at 50.0 µM): 6.9% | growth inhibition ([6]; at 100.0 µM): 70% (active) | growth inhibition ([7]; at 1.2 µM): -4% | growth inhibition ([7]; at 3.7 µM): -6% | growth inhibition ([7]; at 11.0 µM): -3% | growth inhibition ([7]; at 33.0 µM): 10% | growth inhibition ([7]; at 100.0 µM): 82% (active) | growth inhibition [8, 17]: -3% | growth inhibition [8, 18]: 6% | growth inhibition ([8]; at 50.0 µM): 2.4% | growth inhibition ([9]; at 1.2 µM): -6% | growth inhibition ([9]; at 3.7 µM): -8% | growth inhibition ([9]; at 11.0 µM): -8% | growth inhibition ([9]; at 33.0 µM): -9% | growth inhibition ([9]; at 100.0 µM): 13% | growth inhibition [10, 17]: -3% | growth inhibition [10, 18]: 11% | growth inhibition ([10]; at 50.0 µM): -39.4% | growth inhibition ([11]; at 1.2 µM): 0% | growth inhibition ([11]; at 3.7 µM): -3% | growth inhibition [11, 17]: -3% | growth inhibition ([11]; at 11.0 µM): -1% | growth inhibition ([11]; at 33.0 µM): 7% | growth inhibition [11, 18]: -4% | growth inhibition ([11]; at 50.0 µM): -20.4% | growth inhibition ([11]; at 100.0 µM): 66% | growth inhibition ([12]; at 1.2 µM): -4% | growth inhibition ([12]; at 3.7 µM): 4% | growth inhibition ([12]; at 11.0 µM): -6% | growth inhibition ([12]; at 33.0 µM): 1% | growth inhibition ([12]; at 100.0 µM): 62% | growth inhibition ([13]; at 1.2 µM): -2% | growth inhibition ([13]; at 3.7 µM): -2% | growth inhibition ([13]; at 11.0 µM): 1% | growth inhibition ([13]; at 33.0 µM): 13% | growth inhibition ([13]; at 100.0 µM): 82% (active) | growth inhibition ([14]; at 1.2 µM): -5% | growth inhibition ([14]; at 3.7 µM): -8% | growth inhibition ([14]; at 11.0 µM): -9% | growth inhibition ([14]; at 33.0 µM): 8% | growth inhibition ([14]; at 100.0 µM): 81% (active) | growth inhibition [15, 17]: 1% | growth inhibition [15, 18]: 20% | growth inhibition ([15]; at 50.0 µM): -1.15% | growth inhibition ([16]; at 1.2 µM): -3% | growth inhibition ([16]; at 3.7 µM): -5% | growth inhibition ([16]; at 11.0 µM): -3% | growth inhibition ([16]; at 33.0 µM): 14% | growth inhibition ([16]; at 100.0 µM): 89% (active)
